# Reference: paper PMC7862700, “An all-to-all approach to the identification of sequence-specific readers for epigenetic DNA modifications on cytosine”
# Experiments:
# Assay in all cases: DAPPL (digital affinity profiling via proximity ligation, sequencing); 10 mM Tris-HCl pH 7.5, 50 mM NaCl, 1 mM DTT, 4% glycerol, room temperature, 30 min; GST-TFs on glutathione beads, 16-mer random dsDNA library, 0.1% formaldehyde crosslink after washing; high values mean tight binding
# FLI1 = biological target: T1, FLI1 (Homo sapiens, UniProt Q01543 1-452); settings: protein: recombinant; tags: N-terminal GST; dsDNA, one strand shown
# T1 sequence: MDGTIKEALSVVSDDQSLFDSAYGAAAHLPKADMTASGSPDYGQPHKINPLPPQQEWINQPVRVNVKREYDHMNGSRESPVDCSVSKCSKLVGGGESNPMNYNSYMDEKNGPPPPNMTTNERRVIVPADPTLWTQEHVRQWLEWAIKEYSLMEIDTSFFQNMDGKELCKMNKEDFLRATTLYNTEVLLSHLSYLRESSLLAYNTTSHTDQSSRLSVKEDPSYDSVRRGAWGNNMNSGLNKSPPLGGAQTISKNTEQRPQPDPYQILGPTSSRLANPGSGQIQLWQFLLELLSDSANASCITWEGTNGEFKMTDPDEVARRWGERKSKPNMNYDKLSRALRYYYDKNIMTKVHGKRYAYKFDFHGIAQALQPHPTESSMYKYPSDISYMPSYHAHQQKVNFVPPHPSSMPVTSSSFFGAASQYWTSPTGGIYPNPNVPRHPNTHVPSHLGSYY
# Method in brief: (§1)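 In yeast, human transcription factors were expressed with a GST fusion, then pulled down on glutathione beads and given DNA barcodes. Pooled with a tag-only sample, they were exposed to 200 nmole of a 16-mer random double-stranded DNA library (Tris/NaCl/DTT/glycerol buffer, room temperature, 30 min), washed, crosslinked with 0.1% formaldehyde, proximity-ligated using BsaI/T4 ligase for 1 h at 37 °C, PCR-amplified and read on an Illumina NextSeq500. Each hexamer's frequency of reads for a factor, divided by the matching frequency for the tag-only sample, gives the binding signal.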
# ELK1 = biological target: T2, ELK1 (Homo sapiens, UniProt P19419 1-428); settings: protein: recombinant; tags: N-terminal GST; dsDNA, one strand shown
# T2 sequence: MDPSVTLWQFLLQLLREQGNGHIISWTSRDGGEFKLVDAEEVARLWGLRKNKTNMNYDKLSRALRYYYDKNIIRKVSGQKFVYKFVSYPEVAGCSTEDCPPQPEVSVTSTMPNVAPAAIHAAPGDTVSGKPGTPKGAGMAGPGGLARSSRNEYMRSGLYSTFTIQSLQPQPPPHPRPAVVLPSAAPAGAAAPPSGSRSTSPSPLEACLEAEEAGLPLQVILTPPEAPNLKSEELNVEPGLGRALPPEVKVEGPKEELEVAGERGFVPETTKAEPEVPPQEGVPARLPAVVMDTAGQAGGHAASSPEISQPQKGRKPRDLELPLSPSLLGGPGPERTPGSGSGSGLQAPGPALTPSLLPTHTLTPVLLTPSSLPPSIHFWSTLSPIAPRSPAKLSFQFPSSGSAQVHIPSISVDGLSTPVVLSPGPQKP
# Method in brief: as §1
# GABPA = biological target: T3, GABPA (Homo sapiens, UniProt Q06546 1-454); settings: protein: recombinant; tags: N-terminal GST; dsDNA, one strand shown
# T3 sequence: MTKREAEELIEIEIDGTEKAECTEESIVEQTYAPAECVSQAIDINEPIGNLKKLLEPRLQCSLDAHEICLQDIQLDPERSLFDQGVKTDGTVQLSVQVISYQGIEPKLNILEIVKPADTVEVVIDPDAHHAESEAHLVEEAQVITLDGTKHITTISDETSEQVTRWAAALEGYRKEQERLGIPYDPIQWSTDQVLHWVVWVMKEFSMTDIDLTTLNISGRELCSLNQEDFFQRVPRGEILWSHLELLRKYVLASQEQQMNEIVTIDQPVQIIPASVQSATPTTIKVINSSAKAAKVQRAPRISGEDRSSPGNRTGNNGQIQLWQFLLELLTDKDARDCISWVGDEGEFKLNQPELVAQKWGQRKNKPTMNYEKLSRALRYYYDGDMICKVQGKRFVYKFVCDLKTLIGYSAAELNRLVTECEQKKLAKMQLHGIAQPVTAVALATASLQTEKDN
# Method in brief: as §1
# ERG = biological target: T4, ERG (Homo sapiens, UniProt P11308 1-479); settings: protein: recombinant; tags: N-terminal GST; dsDNA, one strand shown
# T4 sequence: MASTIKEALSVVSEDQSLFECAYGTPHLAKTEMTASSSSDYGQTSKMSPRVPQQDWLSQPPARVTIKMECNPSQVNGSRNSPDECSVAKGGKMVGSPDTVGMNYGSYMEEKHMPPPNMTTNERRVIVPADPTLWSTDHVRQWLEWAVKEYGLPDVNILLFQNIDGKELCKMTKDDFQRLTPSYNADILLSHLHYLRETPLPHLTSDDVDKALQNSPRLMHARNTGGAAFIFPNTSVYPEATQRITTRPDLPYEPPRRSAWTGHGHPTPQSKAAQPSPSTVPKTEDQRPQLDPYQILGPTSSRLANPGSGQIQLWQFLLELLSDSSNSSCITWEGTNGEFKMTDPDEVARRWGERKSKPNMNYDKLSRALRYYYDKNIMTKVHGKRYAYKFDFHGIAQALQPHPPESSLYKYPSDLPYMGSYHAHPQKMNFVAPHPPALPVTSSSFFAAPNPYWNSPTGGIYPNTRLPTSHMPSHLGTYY
# Method in brief: as §1
# ELF1 = ELF1 (Homo sapiens, UniProt P32519 1-619); settings: protein: recombinant; tags: N-terminal GST; dsDNA, one strand shown
# Chain of ELF1 (P32519 whole entry): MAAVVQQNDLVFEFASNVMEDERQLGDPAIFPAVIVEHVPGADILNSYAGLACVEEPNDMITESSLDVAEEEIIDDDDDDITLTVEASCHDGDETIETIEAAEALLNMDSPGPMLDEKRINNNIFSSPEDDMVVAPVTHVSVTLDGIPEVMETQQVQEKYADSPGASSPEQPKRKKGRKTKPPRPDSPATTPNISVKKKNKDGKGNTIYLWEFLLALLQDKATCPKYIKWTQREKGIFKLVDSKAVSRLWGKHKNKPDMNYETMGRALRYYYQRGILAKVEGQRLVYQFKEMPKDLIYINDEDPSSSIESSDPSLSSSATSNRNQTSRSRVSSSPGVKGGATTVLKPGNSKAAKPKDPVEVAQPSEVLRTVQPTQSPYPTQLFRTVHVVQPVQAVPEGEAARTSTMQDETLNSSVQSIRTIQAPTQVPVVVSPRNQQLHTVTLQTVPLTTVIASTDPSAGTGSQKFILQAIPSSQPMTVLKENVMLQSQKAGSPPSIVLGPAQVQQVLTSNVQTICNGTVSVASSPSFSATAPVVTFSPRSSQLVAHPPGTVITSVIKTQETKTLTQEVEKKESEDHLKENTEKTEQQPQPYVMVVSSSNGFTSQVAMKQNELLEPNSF
# Method in brief: as §1
# EHF = biological target: T5, EHF (Homo sapiens, UniProt Q9NZC4 1-300); settings: protein: recombinant; tags: N-terminal GST; dsDNA, one strand shown
# T5 sequence: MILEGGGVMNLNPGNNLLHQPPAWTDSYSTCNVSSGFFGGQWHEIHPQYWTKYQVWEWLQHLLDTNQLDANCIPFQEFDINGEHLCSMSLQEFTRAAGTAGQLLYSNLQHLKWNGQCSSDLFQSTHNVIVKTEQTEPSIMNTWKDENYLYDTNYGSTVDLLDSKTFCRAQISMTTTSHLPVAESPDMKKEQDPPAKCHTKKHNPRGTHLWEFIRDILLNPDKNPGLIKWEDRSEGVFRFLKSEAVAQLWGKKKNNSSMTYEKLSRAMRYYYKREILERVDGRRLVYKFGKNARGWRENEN
# Method in brief: as §1
# SPI1 = SPI1 (Homo sapiens, UniProt P17947 1-270); settings: protein: recombinant; tags: N-terminal GST; dsDNA, one strand shown
# Method in brief: as §1
# SPIB = SPIB (Homo sapiens, UniProt Q01892 1-262); settings: protein: recombinant; tags: N-terminal GST; dsDNA, one strand shown
# Chain of SPIB (Q01892 whole entry): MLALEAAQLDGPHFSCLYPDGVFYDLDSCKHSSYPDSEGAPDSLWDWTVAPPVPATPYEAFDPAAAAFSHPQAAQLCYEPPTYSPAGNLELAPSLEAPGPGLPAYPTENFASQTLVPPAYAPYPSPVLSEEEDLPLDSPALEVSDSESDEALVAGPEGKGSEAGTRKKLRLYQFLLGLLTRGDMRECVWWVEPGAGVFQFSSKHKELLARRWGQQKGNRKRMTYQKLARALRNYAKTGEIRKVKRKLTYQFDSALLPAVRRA
# Method in brief: as §1
# ELK3 = biological target: T6, ELK3 (Homo sapiens, UniProt P41970 1-407); settings: protein: recombinant; tags: N-terminal GST; dsDNA, one strand shown
# T6 sequence: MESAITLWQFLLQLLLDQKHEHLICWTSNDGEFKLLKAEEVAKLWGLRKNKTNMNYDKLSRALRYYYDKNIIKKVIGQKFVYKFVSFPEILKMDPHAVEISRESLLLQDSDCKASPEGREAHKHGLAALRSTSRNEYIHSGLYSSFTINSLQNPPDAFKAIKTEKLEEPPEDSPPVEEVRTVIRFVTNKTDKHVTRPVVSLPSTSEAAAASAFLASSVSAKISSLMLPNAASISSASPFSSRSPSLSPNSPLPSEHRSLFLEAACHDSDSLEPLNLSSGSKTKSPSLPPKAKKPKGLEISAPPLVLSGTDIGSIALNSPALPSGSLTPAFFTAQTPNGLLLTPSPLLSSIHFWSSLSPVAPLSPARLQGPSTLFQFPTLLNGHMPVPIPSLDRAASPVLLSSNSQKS
# Method in brief: as §1
# FEV = biological target: T7, FEV (Homo sapiens, UniProt Q99581 1-238); settings: protein: recombinant; tags: N-terminal GST; dsDNA, one strand shown
# T7 sequence: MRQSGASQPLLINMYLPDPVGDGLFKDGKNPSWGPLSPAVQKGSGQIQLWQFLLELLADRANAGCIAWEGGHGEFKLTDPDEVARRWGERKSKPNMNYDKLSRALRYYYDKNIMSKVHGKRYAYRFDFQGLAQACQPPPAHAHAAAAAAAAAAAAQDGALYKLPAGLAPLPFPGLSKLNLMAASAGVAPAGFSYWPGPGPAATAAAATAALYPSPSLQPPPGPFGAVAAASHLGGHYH
# Method in brief: as §1
# ETV5 = ETV5 (Homo sapiens, UniProt P41161 1-510); settings: protein: recombinant; tags: N-terminal GST; dsDNA, one strand shown
# Chain of ETV5 (P41161 whole entry): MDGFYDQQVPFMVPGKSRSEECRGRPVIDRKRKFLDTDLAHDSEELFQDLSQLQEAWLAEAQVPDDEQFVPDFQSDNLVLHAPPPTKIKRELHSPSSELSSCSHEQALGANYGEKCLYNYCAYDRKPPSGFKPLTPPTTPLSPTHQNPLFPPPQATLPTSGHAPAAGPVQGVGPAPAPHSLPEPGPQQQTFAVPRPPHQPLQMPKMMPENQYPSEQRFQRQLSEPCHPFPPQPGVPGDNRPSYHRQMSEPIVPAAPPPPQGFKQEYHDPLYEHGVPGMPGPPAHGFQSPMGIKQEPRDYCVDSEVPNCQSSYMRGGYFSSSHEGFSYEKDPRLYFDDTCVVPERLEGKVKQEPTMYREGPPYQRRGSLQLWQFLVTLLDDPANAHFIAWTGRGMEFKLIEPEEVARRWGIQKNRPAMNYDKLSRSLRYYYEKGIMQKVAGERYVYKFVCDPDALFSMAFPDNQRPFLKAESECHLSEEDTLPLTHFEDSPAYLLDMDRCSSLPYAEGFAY
# Method in brief: as §1
# HSF1 = HSF1 (Homo sapiens, UniProt Q00613 1-529); settings: protein: recombinant; tags: N-terminal GST; chain copies: 3; dsDNA, one strand shown
# Chain of HSF1 (Q00613 whole entry): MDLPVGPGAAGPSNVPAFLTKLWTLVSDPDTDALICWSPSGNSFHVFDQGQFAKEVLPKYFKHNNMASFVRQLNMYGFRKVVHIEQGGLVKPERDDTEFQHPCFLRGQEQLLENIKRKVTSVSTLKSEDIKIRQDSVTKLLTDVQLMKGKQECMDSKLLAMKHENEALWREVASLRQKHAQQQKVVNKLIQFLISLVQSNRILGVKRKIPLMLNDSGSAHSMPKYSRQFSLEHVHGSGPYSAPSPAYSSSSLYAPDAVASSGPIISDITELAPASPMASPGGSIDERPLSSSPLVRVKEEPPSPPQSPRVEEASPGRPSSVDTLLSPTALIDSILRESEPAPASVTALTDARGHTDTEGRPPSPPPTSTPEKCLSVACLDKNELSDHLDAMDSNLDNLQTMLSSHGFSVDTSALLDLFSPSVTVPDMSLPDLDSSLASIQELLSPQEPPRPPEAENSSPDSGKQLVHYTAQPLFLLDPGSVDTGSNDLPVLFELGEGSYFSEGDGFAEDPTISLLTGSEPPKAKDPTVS
# Method in brief: as §1
# SPIC = biological target: T8, SPIC (Homo sapiens, UniProt Q8N5J4 1-248); settings: protein: recombinant; tags: N-terminal GST; dsDNA, one strand shown
# T8 sequence: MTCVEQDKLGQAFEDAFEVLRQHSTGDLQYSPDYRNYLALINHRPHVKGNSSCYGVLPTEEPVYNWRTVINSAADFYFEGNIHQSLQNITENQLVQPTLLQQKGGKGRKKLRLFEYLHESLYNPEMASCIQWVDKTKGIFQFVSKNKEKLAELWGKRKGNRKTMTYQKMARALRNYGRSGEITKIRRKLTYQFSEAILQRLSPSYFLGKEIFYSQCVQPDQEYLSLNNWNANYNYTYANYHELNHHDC
# Method in brief: as §1
# ELF4 = ELF4 (Homo sapiens, UniProt Q99607 1-663); settings: protein: recombinant; tags: N-terminal GST; dsDNA, one strand shown
# Chain of ELF4 (Q99607 whole entry): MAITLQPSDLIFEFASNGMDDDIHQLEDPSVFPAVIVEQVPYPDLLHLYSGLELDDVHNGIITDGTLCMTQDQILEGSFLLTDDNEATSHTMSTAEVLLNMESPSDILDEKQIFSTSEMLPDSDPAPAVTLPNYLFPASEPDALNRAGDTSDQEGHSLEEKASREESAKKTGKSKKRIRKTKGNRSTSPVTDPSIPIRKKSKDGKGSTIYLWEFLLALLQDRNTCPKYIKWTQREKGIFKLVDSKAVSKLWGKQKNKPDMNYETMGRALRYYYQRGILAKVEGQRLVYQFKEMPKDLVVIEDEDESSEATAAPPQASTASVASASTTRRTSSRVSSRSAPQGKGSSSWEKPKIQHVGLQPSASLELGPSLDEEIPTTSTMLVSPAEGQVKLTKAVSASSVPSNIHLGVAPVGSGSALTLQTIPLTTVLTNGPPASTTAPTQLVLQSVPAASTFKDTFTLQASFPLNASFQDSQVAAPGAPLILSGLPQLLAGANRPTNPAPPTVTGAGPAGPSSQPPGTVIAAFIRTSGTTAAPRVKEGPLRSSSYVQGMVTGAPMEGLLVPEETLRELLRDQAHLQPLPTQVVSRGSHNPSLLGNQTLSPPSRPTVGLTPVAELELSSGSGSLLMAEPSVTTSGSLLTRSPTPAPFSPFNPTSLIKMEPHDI
# Method in brief: as §1
# ELK4 = biological target: T9, ELK4 (Homo sapiens, UniProt P28324-2 1-405); settings: protein: recombinant; tags: N-terminal GST; dsDNA, one strand shown
# T9 sequence: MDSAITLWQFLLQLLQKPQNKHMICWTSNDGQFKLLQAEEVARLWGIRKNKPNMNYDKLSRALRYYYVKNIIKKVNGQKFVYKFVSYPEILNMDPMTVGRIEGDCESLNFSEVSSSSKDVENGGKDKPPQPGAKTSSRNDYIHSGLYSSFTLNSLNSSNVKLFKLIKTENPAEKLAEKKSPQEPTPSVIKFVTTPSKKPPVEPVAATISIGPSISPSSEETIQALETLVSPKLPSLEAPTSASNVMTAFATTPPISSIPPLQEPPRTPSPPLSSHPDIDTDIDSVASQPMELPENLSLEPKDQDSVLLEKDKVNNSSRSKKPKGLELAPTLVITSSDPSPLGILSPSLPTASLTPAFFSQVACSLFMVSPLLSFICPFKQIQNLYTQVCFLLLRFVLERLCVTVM
# Method in brief: as §1
# ETV2 = biological target: T10, ETV2 (Homo sapiens, UniProt O00321 1-342); settings: protein: recombinant; tags: N-terminal GST; dsDNA, one strand shown
# T10 sequence: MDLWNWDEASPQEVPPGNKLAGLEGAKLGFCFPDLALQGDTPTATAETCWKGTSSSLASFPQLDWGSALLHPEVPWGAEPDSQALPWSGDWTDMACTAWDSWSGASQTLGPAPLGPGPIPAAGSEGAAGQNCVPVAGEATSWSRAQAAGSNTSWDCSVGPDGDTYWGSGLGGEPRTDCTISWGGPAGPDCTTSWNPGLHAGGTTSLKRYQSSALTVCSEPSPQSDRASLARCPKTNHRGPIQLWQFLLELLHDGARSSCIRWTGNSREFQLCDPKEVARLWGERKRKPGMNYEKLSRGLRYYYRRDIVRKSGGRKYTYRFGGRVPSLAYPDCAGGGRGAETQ
# Method in brief: as §1
# ELF3 = biological target: T11, ELF3 (Homo sapiens, UniProt P78545 1-371); settings: protein: recombinant; tags: N-terminal GST; dsDNA, one strand shown
# T11 sequence: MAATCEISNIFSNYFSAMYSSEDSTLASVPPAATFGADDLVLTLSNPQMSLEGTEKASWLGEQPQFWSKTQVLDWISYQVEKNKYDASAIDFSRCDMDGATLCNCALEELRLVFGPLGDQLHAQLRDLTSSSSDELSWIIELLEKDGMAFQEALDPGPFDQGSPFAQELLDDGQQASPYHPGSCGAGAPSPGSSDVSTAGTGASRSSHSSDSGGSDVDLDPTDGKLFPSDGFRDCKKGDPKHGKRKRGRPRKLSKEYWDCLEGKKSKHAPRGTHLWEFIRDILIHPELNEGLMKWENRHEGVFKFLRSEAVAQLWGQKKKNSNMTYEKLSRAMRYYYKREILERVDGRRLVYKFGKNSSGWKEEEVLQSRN
# Method in brief: as §1
# CRX = CRX (Homo sapiens, UniProt O43186 1-299); settings: protein: recombinant; tags: N-terminal GST; dsDNA, one strand shown
# Chain of CRX (O43186 whole entry): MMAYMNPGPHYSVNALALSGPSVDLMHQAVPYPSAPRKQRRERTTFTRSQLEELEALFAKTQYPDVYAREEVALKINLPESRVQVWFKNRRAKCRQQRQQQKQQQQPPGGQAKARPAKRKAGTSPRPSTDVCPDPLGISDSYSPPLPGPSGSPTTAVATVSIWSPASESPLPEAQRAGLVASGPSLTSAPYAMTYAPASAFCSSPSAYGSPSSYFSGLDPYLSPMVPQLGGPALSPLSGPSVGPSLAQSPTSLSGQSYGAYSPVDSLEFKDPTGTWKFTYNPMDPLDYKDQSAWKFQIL
# Method in brief: as §1
# ETV1 = ETV1 (Homo sapiens, UniProt P50549 1-477); settings: protein: recombinant; tags: N-terminal GST; dsDNA, one strand shown
# Chain of ETV1 (P50549 whole entry): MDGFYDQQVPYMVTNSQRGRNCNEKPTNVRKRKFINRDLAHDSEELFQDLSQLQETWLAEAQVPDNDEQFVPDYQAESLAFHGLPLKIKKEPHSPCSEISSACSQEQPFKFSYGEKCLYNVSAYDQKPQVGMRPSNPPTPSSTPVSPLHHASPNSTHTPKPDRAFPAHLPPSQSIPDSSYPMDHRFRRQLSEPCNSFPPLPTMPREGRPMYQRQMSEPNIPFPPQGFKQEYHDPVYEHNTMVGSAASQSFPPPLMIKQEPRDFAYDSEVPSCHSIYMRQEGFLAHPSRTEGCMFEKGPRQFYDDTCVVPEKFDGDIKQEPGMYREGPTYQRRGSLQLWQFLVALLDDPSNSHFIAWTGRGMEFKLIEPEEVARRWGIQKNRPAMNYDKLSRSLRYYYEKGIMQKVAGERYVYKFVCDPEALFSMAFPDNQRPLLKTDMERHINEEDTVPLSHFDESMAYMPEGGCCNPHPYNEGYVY
# Method in brief: as §1
sequence,measurement,setting,value
TTATAC,binding signal,FLI1,"1.55 fold enrichment (6-mer frequency, TF over GST control)"
same,binding signal,ELK1,"1.42 fold enrichment (6-mer frequency, TF over GST control)"
same,binding signal,GABPA,"1.39 fold enrichment (6-mer frequency, TF over GST control)"
same,binding signal,ERG,"1.35 fold enrichment (6-mer frequency, TF over GST control)"
same,binding signal,ELF1,"1.4 fold enrichment (6-mer frequency, TF over GST control)"
same,binding signal,EHF,"1.42 fold enrichment (6-mer frequency, TF over GST control)"
same,binding signal,SPI1,"1.3 fold enrichment (6-mer frequency, TF over GST control)"
same,binding signal,SPIB,"1.43 fold enrichment (6-mer frequency, TF over GST control)"
same,binding signal,ELK3,"1.35 fold enrichment (6-mer frequency, TF over GST control)"
same,binding signal,FEV,"1.35 fold enrichment (6-mer frequency, TF over GST control)"
same,binding signal,ETV5,"1.29 fold enrichment (6-mer frequency, TF over GST control)"
same,binding signal,HSF1,"1.79 fold enrichment (6-mer frequency, TF over GST control)"
same,binding signal,SPIC,"1.42 fold enrichment (6-mer frequency, TF over GST control)"
same,binding signal,ELF4,"1.49 fold enrichment (6-mer frequency, TF over GST control)"
same,binding signal,ELK4,"1.38 fold enrichment (6-mer frequency, TF over GST control)"
same,binding signal,ETV2,"1.38 fold enrichment (6-mer frequency, TF over GST control)"
same,binding signal,ELF3,"1.43 fold enrichment (6-mer frequency, TF over GST control)"
same,binding signal,CRX,"2.54 fold enrichment (6-mer frequency, TF over GST control)"
same,binding signal,ETV1,"1.5 fold enrichment (6-mer frequency, TF over GST control)"
